Screening results: PubChem, National Center for Advancing Translational Sciences (NCATS)
SARS PLP yeast: inhibitors of SARS-CoV papain-like protease in yeast; 330,000 compounds, 0.19% hits; AID 485353; Potency, µM (series often up to 32.9 µM), inactives show at the highest dose activity, positive = growth rescue, most hits filed as activators; S. cerevisiae expressing SARS-CoV PLpro, growth rescue; calls by dose curve; further: potency means the concentration at half of the fitted maximal effect; 0% is about no effect; nearly all actives have a fitted effect of over 55% in size
HCMV inh: inhibitors of human cytomegalovirus | activity change, negative = inhibition, % at 57.5 µM | HFF cells, HCMV-luciferase reporter, 72 h; stronger effect = lower value | 410,000 compounds, 4.5% hits; in the data active means activity change below about -60%; inconclusive means no clear call, values can overlap the other calls; inactive means above about -39%; further: on the % scale 0 is the no-effect control and ±100 the full control effect
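Luciferase read-out from HCMV-luciferase-infected HFFs (MOI 1 PFU/cell) 72 h post infection at 37C; compounds added after 16 h cell attachment; activity normalized between buffer-only basal and Salinomycin (10uM) inhibitor controls.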
Pf growth 48h: P. falciparum growth inhibition at 48 hours (one generation); 310,000 compounds, 5.9% hits; AID 504832; Potency, µM (doses to about 28.7 µM), without a hit: at the top dose activity change, negative = inhibition, most hits filed as inhibitors; P. falciparum luciferase growth in erythrocytes, 48 h; further: potency means the concentration at half of the fitted maximal effect; on the % scale 0 is the no-effect control and ±100 the full control effect
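Compounds are pin-transferred into medium, infected erythrocytes (2% hematocrit, 0.1% parasitemia final) are added, and plates sit one parasite generation at 37 C in 5% CO2. Detection reagent is then added and luminescence measured.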
Pf growth 96h: inhibits malaria parasite growth, 96 h. P. falciparum luciferase reporter growth, 96 h. 320,000 compounds, 6.9% hits. Potency, µM (top dose mostly 28.7 µM), without a hit: at the highest dose activity change, negative = inhibition, hits mostly inhibitors; further: potency means the concentration at half of the fitted maximal effect; on the % scale 0 is the no-effect control and ±100 the full control effect
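Compounds incubated with erythrocytes infected by luciferase-expressing P. falciparum (2% hematocrit, 0.05% parasitemia final) for 96 hours, 37 C in 5% CO2. Growth inhibition scored as decreased luciferase luminescence.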
HCV inhibitor: inhibitors of hepatitis C virus infection; Huh7.5.1 HCVcc-Cre infection, luciferase reporter, 44 h; Potency, µM (doses to about 41.8 µM), inactives show at the top dose activity change, negative = inhibition, most hits filed as inhibitors; 340,000 compounds, 3.4% hits; AID 651820; further: potency means the concentration at half of the fitted maximal effect; on the % scale 0 is the no-effect control and ±100 the full control effect
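Whole-lifecycle infectious HCVcc-Cre system; cells 1,000/well, compound then virus (~0.5 moi) added 4 h after plating, 44 h culture. Luciferase read 15 sec following 15 min substrate incubation, room temp.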
Sm TGR inh: S. mansoni TGR enzyme inhibition; AID 485364; Potency, µM (series often up to 114 µM), inactives show at the top dose activity change, negative = inhibition, hits mostly inhibitors; 360,000 compounds, 3% hits; purified TGR, DTNB reduction, TNB absorbance 405 nm; Q962Y6; further: potency means the concentration at half of the fitted maximal effect; on the % scale 0 is the no-effect control and ±100 the full control effect; nearly all actives have a fitted effect of over 60% in size
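First, TGR (20 nM dispensed) and NADPH were mixed with compound. Second, a 15 min room-temperature incubation followed. Third, further NADPH and then DTNB were added to start the reaction. Finally, TNB absorbance was monitored kinetically.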
* hit, by the source's call; ? = inconclusive; / = no result given; [ ] = remark or other dose. Compounds with a hit are over-represented: about 15% of the library has one in this group of screens. Unless noted, the call rests on the fitted dose curve; in most records, active means well fitted curve in the direction sought with a large enough effect; inconclusive means small, poorly fitted or top-dose-only effect, or another doubt; inactive means no such curve, though single readings can be large; an effect the other way counts as inactive or inconclusive.

SMILES	SARS PLP yeast	HCMV inh	Pf growth 48h	Pf growth 96h	HCV inhibitor	Sm TGR inh
CC(C)C(c1nnnn1C1CCCCC1)N1CCCc2ccccc21 (stereo unspecified)	-25%	-23	9.3µM*	-29%	7%	-14%
O=C(Cc1ccc2c(c1)OCCO2)Nc1ccc(Cl)c(S(=O)(=O)N2CCOCC2)c1	-19%	-38	?	9.3µM*	?	3%
Cc1ccccc1N1CC(C(=O)Nc2nnc(SCc3ccccn3)s2)CC1=O (stereo unspecified)	2%	7	13µM*	7.4µM*	13%	2%
COc1cccc(N2CCN(c3ncnc4c3[nH]c3ccccc34)CC2C)c1 (stereo unspecified)	-69%	-102*	8.3µM*	?	10µM*	1%
CC(=O)CC1OC(=O)C(Br)=C1NCc1ccccc1 (stereo unspecified)	-10%	?	-2%	7.4µM*	?	3.5µM*
CCOc1cc(CNCCN2CCOCC2)ccc1OCc1ccccc1Cl	-1%	-19	?	?	2.8µM*	0%
COc1ccc(S(=O)(=O)N2CCOCC2)cc1NC(=O)COC(=O)c1ccc([N+](=O)[O-])s1	-9%	/	/	/	13%	/
Cc1c(C(=O)NCc2cccnc2)oc2ccc(S(=O)(=O)N3CCCCC3)cc12	7%	-83*	5.2µM*	?	?	-11%
Cc1occc1-c1nnc(SCC(=O)NCC2CCCO2)n1C (stereo unspecified)	-6%	-13	14%	2.3µM*	?	?
CCN(CC)C(=S)SCC(=O)Nc1ncc2c(n1)CC(C)(C)CC2=O	0%	-21	-2%	7%	-18%	9%
CC(=O)CSc1ncnc2sc3c(c12)CCC(C)C3 (stereo unspecified)	3%	11	-15%[1.15 µM]	-6%	?	-2%
CCCCNC(=O)c1c(CSc2ccc(Cl)cc2)noc1C(=O)NCCC	2%	-28	-95%	?	?	-4%
Cc1ccc(C(=O)O)cc1NC(=O)Nc1cccc2ccccc12	-5%	1	33%	2.6µM*	15%	0%
CC1(C)CC(=O)C=C(C#CC2CC2)C1	/	3	/	/	/	/
Cc1ccccc1N(C(=O)Cn1nnc2ccccc21)C(C(=O)NCc1ccco1)c1ccncc1 (stereo unspecified)	1%	-35	?	/	-6%	?
CCCCc1cc(=O)oc2c(CN3CCN(C)CC3)c(O)ccc12	1%	-18	12µM*	?	?	-35%
O=c1cc(CSc2nnnn2-c2ccccc2)nc2scc(-c3ccccc3)n12	0%	19	?	8.3µM*	-22%	-15%
CCC(Cc1ccccc1)NC(=O)/C=C/c1ccco1 (stereo unspecified)	-5%	-20	-12%	-3%	2%	10µM*
CCN(C(=O)c1cccc(S(=O)(=O)N2CCCCC2)c1)C1CCS(=O)(=O)C1 (stereo unspecified)	-1%	-30	-2%	-4%	4%	-1%
OC(COC(c1ccc(F)cc1)c1ccc(F)cc1)CN1CCCC(C(F)(F)F)C1 (stereo unspecified)	0%	?	-85%	?	33%	-20%
CCOc1ccc(C2CC(c3cccc(OC)c3OC)n3nnnc3N2)cc1Cl (stereo unspecified)	2%	1	12µM*	5%	11µM*	10%
O=C(CSc1nnnn1-c1ccc(F)cc1)Nc1ccccc1F	1%	-4	24%	8.3µM*	-1%	-3%
Cc1ccccc1CS(=O)(=O)c1cn(CC(=O)N2CCC(C)CC2)c2ccccc12	-14%	-6	?	?	-5%	-9%
Cc1ccc(CSCCC(=O)NCc2ccc(F)cc2Cl)cc1	/	-32	/	/	/	?
O=C(c1ccc(S(=O)(=O)Cc2cc(F)ccc2F)c([N+](=O)[O-])c1)N1CCCCC1	3%	?	15µM*	72%	2%	8.9µM*
CCOc1cc(NC(=S)NCc2ccccc2)c(OCC)cc1NC(=O)C(C)C	3%	-17	-28%	?	-12%	-15%
Cc1cc(C)cc(NC(=O)c2cc(C)nc3ccccc23)c1	5%	45	?	12µM*	-21%	2%
